Molecules are shown by their SMILES. Hit rate of the full screen: of about 39,000 compounds, about 3,300 (8.5%) were called active. The sample holds actives, similar compounds and a random draw of the others, so the mix is not that of the screen.

In the assay the test system is HepG2. The experiment in a line: cytotoxicity call (relative viability < 0.9). Conditions: 10 µM.
With `C[C@@H]1CN([C@@H](C)CO)C(=O)c2cc(NC(=O)Nc3ccc4c(c3)OCO4)ccc2O[C@H]1CN(C)Cc1ccc(-c2ccccc2)cc1`, the cytotoxicity call is “active”. With `COc1ccc(NC(=O)N(C)C[C@H]2OCCCC[C@H](C)Oc3ccc(NC(=O)CCC(F)(F)F)cc3C(=O)N([C@H](C)CO)C[C@@H]2C)cc1` the entry was “inactive”.

`Cc1noc(C)c1NC(=O)Nc1ccc2c(c1)C(=O)N([C@H](C)CO)C[C@H](C)[C@H](CN(C)C(=O)Cc1ccccc1)OCCCC[C@H](C)O2`: the cytotoxicity call is “inactive”. With `CC(=O)Oc1cc2c(c(C)c1OC(C)=O)CC=C1[C@@]2(C)CC[C@@]2(C)[C@H]3C[C@](C)(C(=O)O)CC[C@]3(C)CC[C@]12C` the entry was “active”; with `COC(=O)c1[nH]c(C(=O)OC)c(O)c1O`, “inactive”. For `CC(C)(C)S(=O)N1Cc2cc(C(=O)Nc3ccc(-c4ccccc4)cc3)nc(-c3cccc(-c4cccc(F)c4)c3)c2[C@@H]1CCO` (stereo partly specified), the cytotoxicity call is “active”. In the case of `O=C(N/N=C/[C@H](O)[C@@H](O)[C@@H](O)[C@H](O)C(=O)O)c1ccccc1O` it was “active”; in that of `O=C(N[C@@H](c1ccc(-c2ccccc2)cc1)c1cnccn1)C1CCN(CCCOc2ccccc2)CC1`, “active”. With `Cc1noc(C)c1S(=O)(=O)N(C)C[C@H]1Oc2ccc(NC(=O)NC(C)C)cc2CC(=O)N([C@H](C)CO)C[C@@H]1C` the entry was “inactive”; with `C/C=C/C[C@@H](C)[C@@H](O)[C@H]1C(=O)N[C@@H](CC)C(=O)N(C)CC(=O)N(C)[C@@H]([C@@H](C)CC)C(=O)N[C@@H](C(C)C)C(=O)N(C)[C@@H](CC(C)C)C(=O)N[C@@H](C)C(=O)N[C@H](C)C(=O)N(C)[C@@H](CC(C)C)C(=O)N(C)[C@@H](CC(C)C)C(=O)N(C)[C@@H](C(C)C)C(=O)N1C`, “inactive”; with `Cc1cccc(S(=O)(=O)N2C[C@@H](O)COC[C@@H]3O[C@H](CC(=O)NCc4ccncn4)CC[C@H]32)c1`, “inactive”. With `COc1ccc(S(=O)(=O)N(C)C[C@@H]2Oc3ccc(NC(=O)Nc4c(C)noc4C)cc3CC(=O)N([C@H](C)CO)C[C@@H]2C)cc1`, the cytotoxicity call was “inactive”. With `O=C1O[C@@H](c2ccccc2)[C@@H](c2ccccc2)N2[C@@H](c3ccc(O)cc3)[C@]3(C(=O)Nc4ccc(C#CC5=CCCCC5)cc43)[C@@H](C(=O)NC[C@H](O)c3ccccc3)[C@H]12` the entry was “inactive”; with `COc1ccc(S(=O)(=O)Nc2ccc3c(c2)C(=O)N([C@@H](C)CO)C[C@@H](C)[C@@H](CN(C)C(=O)Nc2c(C)noc2C)OCCCC[C@H](C)O3)cc1`, “inactive”; with `O=C(CCCCCCC(=O)Nc1ccc([C@H]2O[C@@H](CSc3ccccc3)C[C@H](c3ccccc3)O2)cc1)NO`, “inactive”.

In the case of `C[C@H](CO)N1C[C@H](C)[C@@H](CN(C)C(=O)Nc2ccc(C(F)(F)F)cc2)OCCCC[C@H](C)Oc2ccc(NS(=O)(=O)c3cccs3)cc2C1=O`, the cytotoxicity call was “active”. On to `Cc1ccc(S(=O)(=O)N(C)C[C@@H]2OCCCC[C@H](C)Oc3ccc(NC(=O)NC4CCCCC4)cc3C(=O)N([C@H](C)CO)C[C@H]2C)cc1`, for which the cytotoxicity call is “active”. On to `C[C@H](CO)N1C[C@H](C)[C@@H](CN(C)S(=O)(=O)c2ccc(Cl)cc2)OCc2ccccc2-c2c(n(C)c3ccccc23)C1=O`, for which the cytotoxicity call was “inactive”. For the compound `CO[C@H]1CN(C)C(=O)c2ccc(NC(=O)NC(C)C)cc2OC[C@@H](C)N(Cc2ccc(-c3ccccn3)cc2)C[C@@H]1C`, the cytotoxicity call is “inactive”. In the case of `OCCc1ccc(O)c(O[C@H]2O[C@@H](CO)[C@@H](O)[C@@H](O)[C@@H]2O)c1` it was “inactive”; in that of `CO[C@H]1O[C@H](CO)[C@@H](OC(=O)Nc2cccc(F)c2)[C@@H]2OC(=O)[C@H](Cc3cccc(Br)c3)C/C=C/C[C@@H](Cc3cccc(Br)c3)C(=O)O[C@@H]12`, “inactive”; in that of `C[C@@H]1CCCCO[C@@H](CN(C)Cc2ccc3c(c2)OCO3)[C@@H](C)CN([C@@H](C)CO)C(=O)c2cc(NC(=O)NC3CCCCC3)ccc2O1`, “inactive”. With `O=C(C[C@@H]1CC[C@H]2[C@@H](COC[C@H](O)CN2C(=O)Nc2ccc(Cl)c(Cl)c2)O1)NCc1ccc(Cl)c(Cl)c1`, the cytotoxicity call is “inactive”. With `C[C@@H]1CCCCO[C@H](CN(C)C(=O)Nc2ccc(C(F)(F)F)cc2)[C@H](C)CN([C@@H](C)CO)C(=O)c2cc(NS(=O)(=O)c3ccccc3)ccc2O1` the entry was “active”.

Turning to `C[C@@H]1CN([C@H](C)CO)C(=O)c2cc(NC(=O)Cc3ccccc3)ccc2O[C@@H](C)CCCCO[C@@H]1CN(C)S(=O)(=O)c1ccc(F)cc1`, the cytotoxicity call was “inactive”. With `C[C@@H]1CN([C@H](C)CO)C(=O)Cc2cc(NS(=O)(=O)c3cn(C)cn3)ccc2O[C@@H]1CN(C)Cc1ccc2c(c1)OCO2` the entry was “inactive”. For `C[C@@H]1CCCCO[C@@H](CN(C)Cc2ccc(C(F)(F)F)cc2)[C@@H](C)CN([C@@H](C)CO)C(=O)c2cc(NC(=O)CCCN(C)C)ccc2O1`, the cytotoxicity call was “inactive”. With `COc1ccc(NC(=O)Nc2ccc3c(c2)C(=O)N([C@@H](C)CO)C[C@H](C)[C@@H](CN(C)CC2CCCCC2)OCCCC[C@H](C)O3)cc1`, the cytotoxicity call was “inactive”. In the case of `COc1ccc(COCC23Oc4ccccc4[C@H]([C@H]2CO)n2c(c4ccccc4c(-c4ccccc4)c2=O)N3C)cc1` it was “active”; in that of `CC(C)NC(=O)[C@@H]1c2ccccc2C(=O)N(Cc2cc(F)cc(C(F)(F)F)c2)[C@H]1c1ccc(CO)cc1`, “inactive”; in that of `CCSC(=O)NC1CCCCC1`, “inactive”.

Consider `O=C(O)c1cc2ccc(O)c(=O)c-2c(O)c(O)c1`, for which the cytotoxicity call was “inactive”. With `C[C@@H]1CCCCO[C@H](CN(C)C(=O)Nc2ccc(F)cc2)[C@@H](C)CN([C@@H](C)CO)C(=O)c2cc(NS(=O)(=O)c3ccc(F)cc3)ccc2O1` the entry was “active”. For the compound `C[C@@H]1CCCCO[C@@H](CN(C)Cc2ccc3c(c2)OCO3)[C@@H](C)CN([C@H](C)CO)C(=O)c2cc(NC(=O)Nc3ccc(C(F)(F)F)cc3)ccc2O1`, the cytotoxicity call is “active”. With `COc1ccc(NC(=O)Nc2ccc3c(c2)C(=O)N([C@H](C)CO)C[C@H](C)[C@H](CN(C)C(=O)Nc2ccc(C(F)(F)F)cc2)O3)cc1` the entry was “inactive”. With `C[C@@H]1CCCCO[C@H](CN(C)S(=O)(=O)c2ccccc2)[C@H](C)CN([C@@H](C)CO)C(=O)c2cc(NC(=O)NC3CCCCC3)ccc2O1` the entry was “inactive”. With `COc1ccc(S(=O)(=O)N(C)C[C@@H]2OCCCC[C@@H](C)Oc3ccc(NS(C)(=O)=O)cc3C(=O)N([C@@H](C)CO)C[C@H]2C)cc1` the entry was “inactive”; with `COc1ccc(NC(=O)N(C)C[C@H]2Oc3c(NC(=O)C4CCOCC4)cccc3C(=O)N([C@@H](C)CO)C[C@@H]2C)cc1`, “inactive”. `Cc1nc2c(=O)n(C)c(=O)n(C)c2nc1Cl`: the cytotoxicity call was “active”. Turning to `COc1ccc(CN(C)C[C@H]2Oc3ccc(NC(=O)Nc4ccc(C(F)(F)F)cc4)cc3C(=O)N([C@@H](C)CO)C[C@@H]2C)cc1`, the cytotoxicity call was “active”. Regarding `COCCNC(=O)C[C@H]1C[C@@H]2c3cc(NS(C)(=O)=O)ccc3O[C@@H]2[C@H](CO)O1`, the cytotoxicity call is “inactive”.

Regarding `COc1ccc2c3c([nH]c2c1)[C@@H](CO)N(C[C@]13CN(CC2CCOCC2)C1)C(=O)Nc1c(noc1C)C`, the cytotoxicity call was “inactive”.

Turning to `COc1cc(NC(=O)Cn2cnc3c2c(=O)n(C)c(=O)n3C)cc(OC)c1OC`, the cytotoxicity call was “inactive”.

For `C[C@H]1CN([C@@H](C)CO)C(=O)c2cccc(NC(=O)CCCCCC(=O)Nc3ccccc3N)c2O[C@H]1CN(C)C(=O)Nc1ccccc1`, the cytotoxicity call was “inactive”.

For `C[C@@H]1CN([C@@H](C)CO)C(=O)c2cc(NC(=O)Nc3ccc4c(c3)OCO4)ccc2O[C@H]1CN(C)C(=O)Nc1cccc2ccccc12`, the cytotoxicity call was “inactive”. Turning to `COc1cnc(NS(=O)(=O)c2ccc(N)cc2)nc1`, the cytotoxicity call is “inactive”. Turning to `C[C@@H]1CN([C@@H](C)CO)C(=O)c2cccc(NC(=O)c3ccncc3)c2O[C@@H]1CN(C)S(=O)(=O)c1cccs1`, the cytotoxicity call was “active”. Regarding `CCO[C@H]1OC(C(=O)N2CCN(Cc3ccc4c(c3)OCO4)CC2)=C[C@@H](C)[C@@H]1CCCOC(=O)NCCCCCC(=O)NO`, the cytotoxicity call is “inactive”. Take `COc1ccc(S(=O)(=O)N(C)C[C@H]2Oc3ccc(NC(=O)Cn4cnnn4)cc3C(=O)N([C@@H](C)CO)C[C@H]2C)cc1`: the cytotoxicity call is “inactive”. As for `Cc1noc(C)c1S(=O)(=O)Nc1cccc2c1O[C@H](CN(C)Cc1ccc(C(=O)O)cc1)[C@H](C)CN([C@@H](C)CO)C2=O`, the cytotoxicity call is “inactive”. With `Fc1ccc(-c2nc3ccc4ccccc4c3c3c2CCC3)cc1` the entry was “inactive”; with `CCN(CC)c1ccc(N2CC=C[C@@]34O[C@@H]5/C=C\CCCOC(=O)[C@@H]5[C@H]3C(=O)N([C@@H](C)CO)[C@@H]4C2=O)cc1`, “inactive”. Regarding `C[C@H](CO)N1C[C@H](C)[C@H](CN(C)S(=O)(=O)c2cccs2)Oc2ccc(NC(=O)c3ccncc3)cc2C1=O`, the cytotoxicity call is “inactive”.

Turning to `COCC(=O)NCc1cc(=O)n2c(n1)CN(c1ncccn1)CCC2`, the cytotoxicity call is “inactive”.

For `C[C@H]1CN([C@@H](C)CO)C(=O)c2cccc(NC(=O)C3CCCCC3)c2O[C@@H]1CN(C)S(=O)(=O)c1cn(C)cn1`, the cytotoxicity call is “inactive”.

`C[C@@H]1CN([C@H](C)CO)C(=O)c2cccc(NC(=O)Nc3ccc(C(F)(F)F)cc3)c2O[C@@H]1CN(C)Cc1ccc(Cl)c(Cl)c1`: the cytotoxicity call was “active”. With `C[C@@H]1CCCCO[C@H](CN(C)C(=O)NC2CCCCC2)[C@H](C)CN([C@H](C)CO)C(=O)c2cc(NS(=O)(=O)c3ccc(F)cc3)ccc2O1` the entry was “active”; with `CC(C)C[C@@H]1NC(=O)[C@@H](C(C)C)NC(=O)[C@@H]2CCCN2C(=O)[C@@H](CC(=O)O)NC(=O)[C@@H](Cc2c[nH]c3ccccc23)NC1=O`, “inactive”; with `CCCNC(=O)N(C)C[C@H]1Oc2cc(C#Cc3cccc(F)c3)ccc2S(=O)(=O)N([C@H](C)CO)C[C@H]1C`, “inactive”. With `CC(C)(C)[S@](=O)N1Cc2cc(C(=O)N[C@@H]3CCN(Cc4ccccc4)C3)nc(-c3cccc(-c4cccnc4)c3)c2[C@@H]1CCO` the entry was “inactive”. With `CC(C)NC(=O)Nc1ccc2c(c1)C(=O)N([C@H](C)CO)C[C@@H](C)[C@H](CN(C)CC1CCCCC1)OCCCC[C@H](C)O2` the entry was “inactive”; with `C[C@H](CO)N1C[C@H](C)[C@H](CN(C)C(=O)Nc2ccc(C(F)(F)F)cc2)Oc2ccc(NC(=O)CCCCCC(=O)Nc3ccccc3N)cc2C1=O`, “active”; with `CC(C)NC(=O)Nc1ccc2c(c1)CC(=O)N([C@@H](C)CO)C[C@H](C)[C@H](CN(C)Cc1ccc(C(=O)O)cc1)O2`, “inactive”.

With `CCCNC(=O)N1C[C@]2(CCN(CC2)S(=O)(=O)c2ccc(cc2)OC)c2c(n(c3cc(ccc23)OC)C)[C@H]1CO`, the cytotoxicity call is “inactive”.

For the compound `CO/N=C1\CN(c2nc3c(cc2F)c(=O)c(C(=O)O)cn3C2CC2)C[C@@H]1CN`, the cytotoxicity call is “inactive”. On to `CCOC(=O)/C=C/C(=O)N1CCC=CC1=O`, for which the cytotoxicity call was “active”.

The values above are taken from the antibiotic and cytotoxicity screens of Wong et al. (2023).
